Tests used:
[1] = target: T1, Serine/threonine-protein kinase TBK1 (Homo sapiens) (UniProt Q9UHD2); details: at 10 µM
T1 sequence (whole entry): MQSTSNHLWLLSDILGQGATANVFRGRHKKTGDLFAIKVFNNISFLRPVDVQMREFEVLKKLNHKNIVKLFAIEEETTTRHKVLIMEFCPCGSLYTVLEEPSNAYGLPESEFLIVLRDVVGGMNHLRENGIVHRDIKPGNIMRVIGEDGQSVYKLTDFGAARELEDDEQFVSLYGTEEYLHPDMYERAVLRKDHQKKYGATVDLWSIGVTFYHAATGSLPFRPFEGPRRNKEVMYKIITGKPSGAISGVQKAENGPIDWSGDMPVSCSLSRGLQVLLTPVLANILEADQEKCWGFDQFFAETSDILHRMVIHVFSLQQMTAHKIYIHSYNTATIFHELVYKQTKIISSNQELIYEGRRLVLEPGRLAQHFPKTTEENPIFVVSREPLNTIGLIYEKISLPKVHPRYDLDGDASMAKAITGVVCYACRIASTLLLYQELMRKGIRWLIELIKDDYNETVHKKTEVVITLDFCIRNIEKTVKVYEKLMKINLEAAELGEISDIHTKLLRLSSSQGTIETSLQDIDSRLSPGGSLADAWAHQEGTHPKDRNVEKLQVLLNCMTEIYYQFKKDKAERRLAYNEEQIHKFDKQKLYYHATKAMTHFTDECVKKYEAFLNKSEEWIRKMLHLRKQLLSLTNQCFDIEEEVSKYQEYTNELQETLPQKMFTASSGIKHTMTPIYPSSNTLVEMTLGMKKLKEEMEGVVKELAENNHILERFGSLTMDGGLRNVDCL

[2] = target: T2, TGF-beta receptor type-1 (Homo sapiens) (UniProt P36897); details: at 1 µM
T2 sequence (whole entry): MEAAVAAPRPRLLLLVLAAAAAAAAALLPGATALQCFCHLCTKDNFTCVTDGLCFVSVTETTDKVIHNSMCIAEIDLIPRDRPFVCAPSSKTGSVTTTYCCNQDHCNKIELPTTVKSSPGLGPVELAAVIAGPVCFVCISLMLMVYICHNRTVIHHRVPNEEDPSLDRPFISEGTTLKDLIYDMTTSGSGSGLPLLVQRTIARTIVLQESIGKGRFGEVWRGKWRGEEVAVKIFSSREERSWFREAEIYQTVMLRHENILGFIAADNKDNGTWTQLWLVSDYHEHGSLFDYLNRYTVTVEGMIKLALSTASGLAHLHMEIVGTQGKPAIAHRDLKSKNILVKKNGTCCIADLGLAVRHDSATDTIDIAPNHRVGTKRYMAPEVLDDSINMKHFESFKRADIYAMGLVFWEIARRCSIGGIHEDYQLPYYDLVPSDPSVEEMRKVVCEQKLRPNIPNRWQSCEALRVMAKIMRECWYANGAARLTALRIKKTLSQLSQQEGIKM

[3] = target: T2, TGF-beta receptor type-1 (Homo sapiens); details: at 10 µM
[4] = target: T3, Inhibitor of nuclear factor kappa-B kinase subunit alpha (Homo sapiens) (UniProt O15111); details: at 1 µM
T3 sequence (whole entry): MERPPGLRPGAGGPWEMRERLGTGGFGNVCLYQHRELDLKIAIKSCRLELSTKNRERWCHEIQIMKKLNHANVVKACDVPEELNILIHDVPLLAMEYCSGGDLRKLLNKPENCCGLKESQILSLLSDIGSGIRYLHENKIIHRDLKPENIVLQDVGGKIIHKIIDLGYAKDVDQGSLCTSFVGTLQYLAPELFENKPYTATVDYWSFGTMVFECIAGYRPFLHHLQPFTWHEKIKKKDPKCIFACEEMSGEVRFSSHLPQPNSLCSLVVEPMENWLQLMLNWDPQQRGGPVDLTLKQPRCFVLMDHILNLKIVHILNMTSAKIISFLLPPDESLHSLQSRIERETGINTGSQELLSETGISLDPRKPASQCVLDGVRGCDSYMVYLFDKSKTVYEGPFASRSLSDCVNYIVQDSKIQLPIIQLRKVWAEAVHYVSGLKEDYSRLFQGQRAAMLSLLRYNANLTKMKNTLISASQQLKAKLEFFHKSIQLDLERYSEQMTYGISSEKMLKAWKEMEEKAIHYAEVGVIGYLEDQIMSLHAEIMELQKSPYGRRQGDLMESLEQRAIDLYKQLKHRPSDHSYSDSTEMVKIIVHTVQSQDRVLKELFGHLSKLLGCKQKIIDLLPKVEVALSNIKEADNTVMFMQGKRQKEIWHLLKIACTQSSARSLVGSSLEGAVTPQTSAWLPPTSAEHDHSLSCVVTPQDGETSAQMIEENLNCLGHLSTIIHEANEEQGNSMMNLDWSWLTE

[5] = target: T3, Inhibitor of nuclear factor kappa-B kinase subunit alpha (Homo sapiens); details: at 10 µM
[6] = target: T4, Inhibitor of nuclear factor kappa-B kinase subunit beta (Homo sapiens) (UniProt O14920); details: at 1 µM
T4 sequence (whole entry): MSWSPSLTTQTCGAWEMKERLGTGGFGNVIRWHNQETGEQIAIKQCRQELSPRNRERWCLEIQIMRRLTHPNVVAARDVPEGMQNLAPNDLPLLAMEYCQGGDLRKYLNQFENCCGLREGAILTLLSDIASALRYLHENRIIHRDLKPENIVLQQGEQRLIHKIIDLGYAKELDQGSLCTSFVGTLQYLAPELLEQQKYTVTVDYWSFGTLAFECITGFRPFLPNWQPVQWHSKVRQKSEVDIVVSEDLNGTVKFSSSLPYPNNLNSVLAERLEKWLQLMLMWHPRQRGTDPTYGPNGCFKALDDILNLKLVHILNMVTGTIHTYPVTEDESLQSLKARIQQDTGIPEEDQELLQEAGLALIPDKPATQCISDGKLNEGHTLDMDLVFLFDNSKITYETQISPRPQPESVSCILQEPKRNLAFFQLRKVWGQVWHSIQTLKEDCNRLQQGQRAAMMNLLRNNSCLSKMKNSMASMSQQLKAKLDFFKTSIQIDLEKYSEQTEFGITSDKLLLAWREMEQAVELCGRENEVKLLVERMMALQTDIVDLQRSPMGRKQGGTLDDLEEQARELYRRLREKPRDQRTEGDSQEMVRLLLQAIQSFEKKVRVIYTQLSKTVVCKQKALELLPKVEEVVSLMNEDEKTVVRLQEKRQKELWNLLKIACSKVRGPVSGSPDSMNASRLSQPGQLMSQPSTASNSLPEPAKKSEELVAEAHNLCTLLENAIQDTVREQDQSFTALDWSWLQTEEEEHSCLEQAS

[7] = target: T4, Inhibitor of nuclear factor kappa-B kinase subunit beta (Homo sapiens); details: at 10 µM
[8] = target: Insulin receptor (Homo sapiens) (UniProt P06213); details: at 1 µM
[9] = target: Insulin receptor (Homo sapiens) (UniProt P06213); details: at 10 µM
[10] = target: Insulin receptor (Homo sapiens) (UniProt P06213); details: at 1 µM; remark: listed apart in the source
[11] = target: Insulin receptor (Homo sapiens) (UniProt P06213); details: at 10 µM; remark: listed apart in the source
[12] = target: Interleukin-1 receptor-associated kinase 1 (Homo sapiens) (UniProt P51617); details: at 1 µM
[13] = target: Interleukin-1 receptor-associated kinase 1 (Homo sapiens) (UniProt P51617); details: at 10 µM
[14] = target: T5, Interleukin-1 receptor-associated kinase 4 (Homo sapiens) (UniProt Q9NWZ3); details: at 10 µM
T5 sequence (whole entry): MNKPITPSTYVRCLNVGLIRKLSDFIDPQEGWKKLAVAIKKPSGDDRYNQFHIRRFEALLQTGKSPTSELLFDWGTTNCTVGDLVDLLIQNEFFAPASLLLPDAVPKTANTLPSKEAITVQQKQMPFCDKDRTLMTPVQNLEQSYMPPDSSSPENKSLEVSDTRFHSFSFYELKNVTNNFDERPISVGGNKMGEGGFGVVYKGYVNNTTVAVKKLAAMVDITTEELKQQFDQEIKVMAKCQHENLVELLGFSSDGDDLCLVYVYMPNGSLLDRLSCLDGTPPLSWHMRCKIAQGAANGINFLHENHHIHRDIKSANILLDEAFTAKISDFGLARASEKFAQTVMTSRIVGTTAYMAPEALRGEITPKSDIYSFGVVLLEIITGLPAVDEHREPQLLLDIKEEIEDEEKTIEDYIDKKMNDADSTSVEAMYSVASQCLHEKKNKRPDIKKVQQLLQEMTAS

[15] = target: Insulin-like growth factor 1 receptor (Homo sapiens) (UniProt P08069); details: at 1 µM
[16] = target: Insulin-like growth factor 1 receptor (Homo sapiens) (UniProt P08069); details: at 10 µM
[17] = target: T5, Interleukin-1 receptor-associated kinase 4 (Homo sapiens); details: at 1 µM
[18] = target: Insulin receptor-related protein (Homo sapiens) (UniProt P14616); details: at 1 µM
[19] = target: Insulin receptor-related protein (Homo sapiens) (UniProt P14616); details: at 10 µM
[20] = target: T6, Tyrosine-protein kinase ITK/TSK (Homo sapiens) (UniProt Q08881); details: at 1 µM
T6 sequence (whole entry): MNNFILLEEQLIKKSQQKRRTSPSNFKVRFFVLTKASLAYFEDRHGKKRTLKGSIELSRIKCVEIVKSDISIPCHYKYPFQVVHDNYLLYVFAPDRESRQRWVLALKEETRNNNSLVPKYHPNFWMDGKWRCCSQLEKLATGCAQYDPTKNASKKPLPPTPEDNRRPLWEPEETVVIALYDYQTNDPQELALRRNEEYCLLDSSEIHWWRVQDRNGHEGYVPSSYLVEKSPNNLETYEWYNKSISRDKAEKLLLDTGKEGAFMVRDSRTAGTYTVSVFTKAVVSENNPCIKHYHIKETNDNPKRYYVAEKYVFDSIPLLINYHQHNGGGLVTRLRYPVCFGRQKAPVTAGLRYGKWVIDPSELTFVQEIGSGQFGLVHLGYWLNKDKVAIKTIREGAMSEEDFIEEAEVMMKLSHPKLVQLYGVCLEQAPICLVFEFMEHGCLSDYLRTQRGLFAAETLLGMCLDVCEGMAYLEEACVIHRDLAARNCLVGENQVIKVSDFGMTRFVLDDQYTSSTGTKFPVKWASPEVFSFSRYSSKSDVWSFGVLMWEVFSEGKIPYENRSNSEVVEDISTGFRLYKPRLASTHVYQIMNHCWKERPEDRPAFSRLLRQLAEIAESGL

Interleukin-1 receptor-associated kinase 1 (Homo sapiens), sequence (P51617 whole entry, looked up): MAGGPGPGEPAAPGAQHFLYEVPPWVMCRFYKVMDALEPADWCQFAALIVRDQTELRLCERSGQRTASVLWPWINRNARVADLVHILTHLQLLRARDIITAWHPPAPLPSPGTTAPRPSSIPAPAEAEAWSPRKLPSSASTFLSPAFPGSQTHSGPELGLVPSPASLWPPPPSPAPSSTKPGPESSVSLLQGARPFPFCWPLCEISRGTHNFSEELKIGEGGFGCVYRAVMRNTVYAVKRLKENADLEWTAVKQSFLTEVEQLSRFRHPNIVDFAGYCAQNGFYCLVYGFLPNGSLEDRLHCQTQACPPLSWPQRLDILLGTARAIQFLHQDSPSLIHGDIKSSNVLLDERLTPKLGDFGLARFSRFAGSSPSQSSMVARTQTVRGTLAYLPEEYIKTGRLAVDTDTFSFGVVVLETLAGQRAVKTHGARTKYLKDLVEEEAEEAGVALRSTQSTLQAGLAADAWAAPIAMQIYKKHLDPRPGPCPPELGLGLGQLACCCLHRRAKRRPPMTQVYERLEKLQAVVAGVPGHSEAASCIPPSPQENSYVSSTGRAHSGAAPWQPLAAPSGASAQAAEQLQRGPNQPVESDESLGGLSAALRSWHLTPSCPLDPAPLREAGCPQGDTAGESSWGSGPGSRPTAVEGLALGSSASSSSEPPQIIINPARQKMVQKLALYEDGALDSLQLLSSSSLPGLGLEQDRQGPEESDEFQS
Insulin receptor (Homo sapiens), sequence (P06213 28-758 limits assumed): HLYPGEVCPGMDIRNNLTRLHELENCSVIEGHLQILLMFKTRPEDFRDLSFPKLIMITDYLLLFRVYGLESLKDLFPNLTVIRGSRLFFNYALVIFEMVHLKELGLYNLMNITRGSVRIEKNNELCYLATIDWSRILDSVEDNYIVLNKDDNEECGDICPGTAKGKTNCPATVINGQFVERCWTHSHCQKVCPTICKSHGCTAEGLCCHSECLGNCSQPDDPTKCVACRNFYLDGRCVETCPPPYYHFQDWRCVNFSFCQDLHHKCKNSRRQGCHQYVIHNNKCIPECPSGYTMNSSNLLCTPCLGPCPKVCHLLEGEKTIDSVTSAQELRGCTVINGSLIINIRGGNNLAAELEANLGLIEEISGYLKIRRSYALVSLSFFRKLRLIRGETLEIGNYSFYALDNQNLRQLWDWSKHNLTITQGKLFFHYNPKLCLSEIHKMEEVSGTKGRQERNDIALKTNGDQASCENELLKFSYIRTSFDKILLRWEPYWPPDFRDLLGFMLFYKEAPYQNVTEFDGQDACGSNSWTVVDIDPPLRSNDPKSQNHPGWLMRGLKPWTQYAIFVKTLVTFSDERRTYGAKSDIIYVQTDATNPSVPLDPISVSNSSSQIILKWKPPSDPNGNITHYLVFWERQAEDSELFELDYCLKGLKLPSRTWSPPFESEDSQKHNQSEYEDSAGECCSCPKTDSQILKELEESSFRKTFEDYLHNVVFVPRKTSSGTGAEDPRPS
Insulin receptor (Homo sapiens), sequence (P06213 763-1382 limits assumed): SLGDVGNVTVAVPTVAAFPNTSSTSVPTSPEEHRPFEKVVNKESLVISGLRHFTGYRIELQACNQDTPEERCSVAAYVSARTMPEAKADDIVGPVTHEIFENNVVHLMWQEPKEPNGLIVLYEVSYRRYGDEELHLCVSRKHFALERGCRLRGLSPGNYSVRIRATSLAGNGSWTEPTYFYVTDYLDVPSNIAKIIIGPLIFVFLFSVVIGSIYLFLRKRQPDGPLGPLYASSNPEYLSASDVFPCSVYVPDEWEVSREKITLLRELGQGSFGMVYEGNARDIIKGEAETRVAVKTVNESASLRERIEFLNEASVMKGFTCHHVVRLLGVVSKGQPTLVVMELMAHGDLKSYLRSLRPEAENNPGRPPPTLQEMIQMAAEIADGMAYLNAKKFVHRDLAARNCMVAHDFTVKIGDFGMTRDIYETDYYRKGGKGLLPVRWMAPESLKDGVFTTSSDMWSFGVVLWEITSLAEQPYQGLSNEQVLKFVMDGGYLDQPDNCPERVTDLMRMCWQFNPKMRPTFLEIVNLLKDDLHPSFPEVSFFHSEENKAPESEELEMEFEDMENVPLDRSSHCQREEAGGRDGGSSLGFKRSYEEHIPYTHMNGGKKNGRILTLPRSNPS
Insulin receptor-related protein (Homo sapiens), sequence (P14616 27-742 limits assumed): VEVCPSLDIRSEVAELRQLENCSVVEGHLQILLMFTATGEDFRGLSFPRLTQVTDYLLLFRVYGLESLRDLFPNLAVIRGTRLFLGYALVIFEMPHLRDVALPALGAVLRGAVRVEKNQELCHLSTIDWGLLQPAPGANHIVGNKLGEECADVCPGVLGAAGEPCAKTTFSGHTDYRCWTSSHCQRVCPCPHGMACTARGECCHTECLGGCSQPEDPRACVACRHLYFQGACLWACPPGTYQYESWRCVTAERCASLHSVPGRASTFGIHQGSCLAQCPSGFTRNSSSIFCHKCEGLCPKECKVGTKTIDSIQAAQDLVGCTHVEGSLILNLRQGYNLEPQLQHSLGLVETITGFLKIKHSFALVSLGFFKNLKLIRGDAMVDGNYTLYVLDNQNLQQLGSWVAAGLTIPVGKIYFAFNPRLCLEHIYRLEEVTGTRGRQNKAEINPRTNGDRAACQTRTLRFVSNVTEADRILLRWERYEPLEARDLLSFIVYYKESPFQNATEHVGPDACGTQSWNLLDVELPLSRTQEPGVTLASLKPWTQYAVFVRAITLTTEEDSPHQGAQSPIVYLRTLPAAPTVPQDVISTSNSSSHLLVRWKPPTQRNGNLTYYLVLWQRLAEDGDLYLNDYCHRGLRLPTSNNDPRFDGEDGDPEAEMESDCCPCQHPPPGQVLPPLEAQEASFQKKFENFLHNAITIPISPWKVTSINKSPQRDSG
Insulin receptor-related protein (Homo sapiens), sequence (P14616 747-1297 limits assumed): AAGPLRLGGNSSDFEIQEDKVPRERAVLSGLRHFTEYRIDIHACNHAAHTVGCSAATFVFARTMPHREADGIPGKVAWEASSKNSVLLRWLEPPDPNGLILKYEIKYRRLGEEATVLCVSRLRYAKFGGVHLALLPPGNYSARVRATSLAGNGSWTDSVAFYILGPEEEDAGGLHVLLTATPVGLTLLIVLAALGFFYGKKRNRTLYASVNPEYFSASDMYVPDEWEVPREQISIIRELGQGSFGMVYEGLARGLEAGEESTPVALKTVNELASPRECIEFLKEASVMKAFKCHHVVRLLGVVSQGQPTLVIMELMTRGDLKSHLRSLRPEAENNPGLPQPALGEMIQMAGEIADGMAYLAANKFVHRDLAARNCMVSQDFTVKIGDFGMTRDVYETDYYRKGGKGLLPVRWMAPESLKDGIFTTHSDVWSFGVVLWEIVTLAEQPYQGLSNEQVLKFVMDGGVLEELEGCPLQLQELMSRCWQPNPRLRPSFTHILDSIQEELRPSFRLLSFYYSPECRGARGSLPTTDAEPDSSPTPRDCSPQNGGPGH
Insulin-like growth factor 1 receptor (Homo sapiens), sequence (P08069 31-736 limits assumed): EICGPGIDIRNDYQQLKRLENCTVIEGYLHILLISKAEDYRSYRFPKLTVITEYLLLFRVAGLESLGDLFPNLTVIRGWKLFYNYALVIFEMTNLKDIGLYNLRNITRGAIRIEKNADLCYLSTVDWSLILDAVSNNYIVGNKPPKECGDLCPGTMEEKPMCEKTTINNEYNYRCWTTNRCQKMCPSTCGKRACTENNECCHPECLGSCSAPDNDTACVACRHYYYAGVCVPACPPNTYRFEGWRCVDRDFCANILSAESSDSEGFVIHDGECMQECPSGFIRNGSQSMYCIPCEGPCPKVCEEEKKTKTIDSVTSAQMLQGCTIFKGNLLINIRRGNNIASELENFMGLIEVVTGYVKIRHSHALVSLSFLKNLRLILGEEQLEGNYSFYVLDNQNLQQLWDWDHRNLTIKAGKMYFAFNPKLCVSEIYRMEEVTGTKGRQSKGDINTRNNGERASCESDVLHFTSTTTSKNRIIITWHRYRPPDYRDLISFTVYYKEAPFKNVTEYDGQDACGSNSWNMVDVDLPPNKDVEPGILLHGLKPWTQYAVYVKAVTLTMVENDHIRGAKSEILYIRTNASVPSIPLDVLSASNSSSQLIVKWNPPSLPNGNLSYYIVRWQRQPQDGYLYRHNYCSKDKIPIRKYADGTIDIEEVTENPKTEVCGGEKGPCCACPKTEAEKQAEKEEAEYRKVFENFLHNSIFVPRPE
Insulin-like growth factor 1 receptor (Homo sapiens), sequence (P08069 741-1367 limits assumed): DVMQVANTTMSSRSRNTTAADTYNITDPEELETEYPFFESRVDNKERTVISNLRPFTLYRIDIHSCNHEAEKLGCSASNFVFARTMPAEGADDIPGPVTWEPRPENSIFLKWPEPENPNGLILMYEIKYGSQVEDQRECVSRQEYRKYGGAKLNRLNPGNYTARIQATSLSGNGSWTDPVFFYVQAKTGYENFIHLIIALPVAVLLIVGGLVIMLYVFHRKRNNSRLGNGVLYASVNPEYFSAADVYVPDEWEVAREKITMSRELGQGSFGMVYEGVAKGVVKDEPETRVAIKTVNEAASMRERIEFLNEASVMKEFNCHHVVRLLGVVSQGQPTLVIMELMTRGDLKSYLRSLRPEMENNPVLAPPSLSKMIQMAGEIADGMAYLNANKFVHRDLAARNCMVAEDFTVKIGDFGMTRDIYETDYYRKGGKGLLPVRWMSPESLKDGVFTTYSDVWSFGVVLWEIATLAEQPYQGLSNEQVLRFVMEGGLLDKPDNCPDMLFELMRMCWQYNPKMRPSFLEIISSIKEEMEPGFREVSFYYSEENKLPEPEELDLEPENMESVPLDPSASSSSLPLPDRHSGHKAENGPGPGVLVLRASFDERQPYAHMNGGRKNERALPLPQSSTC

Compound | residual activity [1] [%] | residual activity [2] [%] | residual activity [3] [%] | residual activity [4] [%] | residual activity [5] [%] | residual activity [6] [%] | residual activity [7] [%] | residual activity [8] [%] | residual activity [9] [%] | residual activity [10] [%] | residual activity [11] [%] | residual activity [12] [%] | residual activity [13] [%] | residual activity [14] [%] | residual activity [15] [%] | residual activity [16] [%] | residual activity [17] [%] | residual activity [18] [%] | residual activity [19] [%] | residual activity [20] [%]
O=C(O)/C=C/c1cc(Br)c(Br)c(Br)c1Br | 58 | 101 | 97 | 98 | 35 | 105 | 65 | 144 | 141 | 100 | 90 | 101 | 68 | 94 |  |  |  |  |  | 
CC(C)(C)n1nc(Cc2cccc3ccccc23)c2c(N)ncnc21 | 67 | 78 | 57 | 99 | 128 | 104 | 92 | 98 | 65 | 95 | 63 | 90 | 77 | 81 | 100 | 73 | 105 | 124 | 78 | 107
COc1cc2nccc(Oc3ccc(NC(=S)NC(=O)c4ccccc4C)cc3)c2cc1OC | 48 | 78 | 77 |  |  |  |  | 92 | 138 | 97 | 92 | 79 | 67 |  | 87 | 73 | 96 | 121 | 74 | 79
CCCC(=O)Oc1ccc2[nH]c(C(=O)c3cc4ccccc4[nH]3)cc2c1 | 59 | 79 | 93 | 104 | 100 |  | 93 | 107 | 77 | 90 | 89 | 85 | 69 |  | 93 | 90 |  | 134 | 80 | 105
CCCCc1c(-c2ccc(OC)cc2)[nH]c2nccnc12 | 59 | 84 | 73 | 87 | 87 | 109 | 101 |  |  | 66 | 75 | 62 | 81 | 65 | 61 | 51 | 79 | 100 | 88 | 82
O=c1cc(N2CCNCC2)oc2c(-c3ccccc3)cccc12 | 54 | 91 | 85 |  |  | 99 | 82 |  | 94 |  |  | 92 | 76 | 96 |  | 97 | 93 |  | 70 | 83
CN(C)S(=O)(=O)c1ccc2c(c1)/C(=C/c1cc3c([nH]1)CCCC3)C(=O)N2 | 60 | 88 | 91 |  |  | 100 | 63 | 93 | 88 |  | 95 | 9 | 0 | 17 | 93 |  | 19 | 85 | 77 | 23
O=C(CCCc1ccc(-c2ccccc2F)cc1)Nc1ccc(O)cc1 | 73 | 108 | 112 | 101 | 129 |  | 101 | 112 | 102 | 97 | 97 | 78 |  | 82 | 100 | 92 | 93 | 88 | 98 | 90
N#C/C(=C1/Nc2ccccc2S1)c1ccnc(NCCc2cccnc2)n1 | 40 | 96 | 69 | 113 | 71 |  | 83 | 127 | 137 | 98 | 83 | 80 | 70 | 31 |  |  | 80 | 132 | 63 | 
Cn1c2ccccc2c2c3c(c4c5ccccc5n(CCC#N)c4c21)CNC3=O | 9 | 69 | 63 | 48 | 19 | 72 | 63 |  |  |  |  | 47 | 44 | 4 |  |  | -1 | 69 | 53 | 4
COc1cc2c(cc1OC)-c1n[nH]c(Nc3cccc(F)c3)c1C2 | 43 | 78 | 66 | 109 | 112 | 101 | 110 |  |  |  |  | 73 | 68 | 34 |  |  | 76 | 99 |  | 

Reference: ChEMBL document CHEMBL2218924, “A broad activity screen in support of a chemogenomic map for kinase signalling research and drug discovery” (Biochem J, 2013)
